# Test results: the supplement of paper PMC6555819
# Tests used:
# Test in all cases: PBM binding z-score (relative to random genomic background probes); higher = stronger binding; sequences stand for … in GC…GCGATTGACAGCGTAGAATGAAGG
# [1] = tested on: FXR:RXRa (NR concentration 270 nM, RXRa partner concentration 90 nM)
# Summary of the method: (§1)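 Binding z-scores were set against random background probes. The data came from custom Agilent 4×180K protein-binding microarrays carrying double-stranded probes with 34-nt variable regions, incubated 1 h with ligand-free nuclear receptor dimers. Partner-specific antibodies detected binding, and scanned fluorescence was regression-normalized.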
# [2] = tested on: LXRa:RXRa (NR concentration 270 nM, RXRa partner concentration 90 nM)
# Summary of the method: as §1
# [3] = tested on: LXRa homodimer (NR concentration 270 nM)
# Summary of the method: as §1
# [4] = tested on: LXRb:RXRa (NR concentration 270 nM, RXRa partner concentration 90 nM)
# Summary of the method: as §1
# [5] = tested on: LXRb homodimer (NR concentration 270 nM)
# Summary of the method: as §1
# [6] = tested on: PPARa:RXRa (NR concentration 270 nM, RXRa partner concentration 90 nM)
# Summary of the method: as §1
# [7] = tested on: PPARg:RXRa (NR concentration 180 nM, RXRa partner concentration 90 nM)
# Summary of the method: as §1
# [8] = tested on: PPARg:RXRa 270nM:90nM, anti-RXR (NR concentration 270 nM, RXRa partner concentration 90 nM)
# Summary of the method: as §1
# [9] = tested on: PPARg:RXRa 30nM:10nM, anti-RXR (NR concentration 30 nM, RXRa partner concentration 10 nM)
# Summary of the method: as §1
# [10] = tested on: PPARg:RXRa 90nM:30nM, anti-RXR (NR concentration 90 nM, RXRa partner concentration 30 nM)
# Summary of the method: as §1
# [11] = tested on: PPARg:RXRa DBDmut IVT, anti-RXR (DBD mutation: RXRa K156A/R161A, NR concentration 270 nM, RXRa partner concentration 90 nM)
# Summary of the method: as §1
# [12] = tested on: PPARg:RXRa IVT, anti-PPARg (NR concentration 270 nM, RXRa partner concentration 90 nM)
# Summary of the method: as §1
# [13] = tested on: PPARg DBDmut:RXRa IVT, anti-PPARg (DBD mutation: PPARg1 K132A/R137A, NR concentration 270 nM, RXRa partner concentration 90 nM)
# Summary of the method: as §1
# [14] = tested on: PPARg DBDmut IVT, anti-PPARg (DBD mutation: PPARg1 K132A/R137A, NR concentration 270 nM)
# Summary of the method: as §1
# [15] = tested on: PPARg homodimer (NR concentration 180 nM)
# Summary of the method: as §1
# [16] = tested on: PXR:RXRa (NR concentration 270 nM, RXRa partner concentration 90 nM)
# Summary of the method: as §1
# [17] = tested on: PXR homodimer (NR concentration 270 nM)
# Summary of the method: as §1
# [18] = tested on: RARa:RXR (NR concentration 270 nM, RXRa partner concentration 90 nM)
# Summary of the method: as §1
# [19] = tested on: RARa homodimer (NR concentration 270 nM)
# Summary of the method: as §1
# [20] = tested on: RARb:RXRa (NR concentration 270 nM, RXRa partner concentration 90 nM)
# Summary of the method: as §1
Sequence,PBM binding z-score [1],PBM binding z-score [2],PBM binding z-score [3],PBM binding z-score [4],PBM binding z-score [5],PBM binding z-score [6],PBM binding z-score [7],PBM binding z-score [8],PBM binding z-score [9],PBM binding z-score [10],PBM binding z-score [11],PBM binding z-score [12],PBM binding z-score [13],PBM binding z-score [14],PBM binding z-score [15],PBM binding z-score [16],PBM binding z-score [17],PBM binding z-score [18],PBM binding z-score [19],PBM binding z-score [20]
TTACCAAGGTGAATGGTCGTTGATGCACGCCTTG,0.766,0.485,-0.417,0.403,-0.853,1.35,1.32,2.39,1.14,2.06,2.03,2.67,0.334,0.253,0.0353,0.0282,-0.612,0.364,0.953,1.46
GTACCAAGGTGAATAGGTCGTTGAGGAGTAGGCG,0.778,0.909,0.0544,0.533,-0.56,2.32,1.22,1.67,0.113,1.14,1.82,2.41,-0.447,-0.52,1.24,0.61,0.0954,1.74,0.334,1.99
CGTCCAAGGTCAGAGGAGGTCAGTGAAGACAGAT,6.02,5.57,2.4,4.09,-0.0595,4.82,3.53,3.88,0.854,2.48,1.93,3.41,0.0529,-0.477,3.97,6.58,2.7,5.37,1.91,5.22
ATAAGTAGGTTACATCCGGGTCATTCAGGCTATG,2.43,4.37,1.57,2.84,1.24,4.53,6.68,5.15,3.19,4.37,7.68,7.66,4.25,3.55,2.34,3.51,2.42,3.58,1.79,2.26
GCAGACAGGTGAAACGCAGGTAATTCAGGGTGGC,-0.0187,-0.113,-0.552,-0.337,-1.33,0.845,0.419,-0.127,-0.526,-0.551,0.893,0.576,-0.406,-0.569,0.0586,-0.158,-0.351,0.462,-0.448,0.697
ATATGTAGGCTACATCCGGGTCATTCAGGCTATG,0.976,1.54,0.0787,1.85,0.425,3.62,3.08,2.77,1.13,1.85,5.71,5.66,1.96,1.11,0.66,2.34,1.04,2.51,0.115,1.27
TCTAACAGGCCAGAGGGTCACTCAAGAGGTACGG,1.24,1.31,-0.315,1.47,-0.439,2.54,1.41,2.62,3.2,2.71,1.73,0.466,-0.318,-0.0122,1.11,1.86,-0.0848,2.6,-0.0287,2.27
CGAACGTGGGCATGAGTTGATAGCAAATGCCGAT,-0.892,-0.876,-1.04,-0.998,-1.27,-1.82,0.51,-0.55,-0.697,-0.428,-0.469,-0.859,-1.14,-1.08,-1.28,-0.855,-0.719,-1.12,-0.791,-0.401
AGAGTGAGGTTATTAAGATCAGGGAATTGCGGTC,1.77,1.58,0.813,1.94,0.987,2.46,0.616,1.31,0.245,1.12,0.817,0.889,0.661,0.468,2.05,1.43,1.67,1.5,1.44,1.7
CCTACTGGTCCATCAGGTCATTGATATCAACGTT,1.32,1.8,2.15,2.01,0.36,1.88,0.421,1.34,0.261,0.824,0.344,1.32,0.234,0.596,1.48,1.99,1.32,2.05,0.854,1.87
CCGACTGGGGCAAAGGTTCCCATACTCAGTACGA,-0.153,-0.12,-0.431,-0.0438,-1.02,3,7.57,6.87,6.55,6.97,4.43,4.51,-0.428,-0.816,-0.0222,-0.128,-0.291,0.588,0.117,0.831
ACTCGGAGGACAAAGGTCAGATCTACGCCAGTGA,4.14,4.18,1.82,3.46,1,4.65,7.02,6.8,5.45,6.92,0.776,3.13,0.263,-0.358,2.46,3.86,0.325,4.45,1.42,4.33
CAAATTAGGTCACGAAAGGTCAAAGTCGAATGAC,7.62,8.19,7.52,7.45,3.07,6.87,10.1,8.6,6.67,8.69,8.68,8.9,4.28,2.39,5.32,7.26,2.64,7.69,3.07,5.8
TAGCCTAGGTCATGGGACAGTATACCACGCGAAC,5.01,3.4,0.47,3.01,0.331,4.29,3.92,3.74,1.14,2.55,1.93,3.38,0.841,0.664,2.06,1.99,-0.252,2.89,0.415,3.88
CAAACCAGGTCAAGGTCAAAGTCGGTTTGTGCCA,7.11,5.98,4.41,5.17,1.73,6.28,7.8,7.07,4.62,6.61,6.42,7.16,2.64,2.41,4.71,5.84,2.63,6.02,2.21,5.38
TTATATAGGTAAAGGTGAAAGTCGAACGATATGA,1.14,1.34,0.121,1.2,0.294,4.2,6.76,6.26,4.77,6.33,5.88,6.52,3.04,2.82,2.08,0.997,0.227,1.74,0.54,1.88
CCTCGTAGGACAACAGGAGGTCAGAGCTGCCAGA,0.951,2.16,1.91,1.57,-0.267,1.99,0.534,0.644,-0.534,0.258,0.397,0.633,-0.938,-1.38,1.75,2.08,0.26,2.37,0.699,2.56
CCTTACGGGTCACGAGGTTATTGCACGACGAGCG,6.84,4.54,0.946,4.15,0.296,6.08,7.34,6.45,3.32,5.41,4.41,5.61,1.02,0.757,3.66,4.88,0.56,6.61,1.28,4.57
TGAATGAGGATATAAGATCAGGGAACGTTGCAAA,0.013,-0.248,-0.305,-0.404,-0.253,-0.127,0.623,0.286,0.757,0.775,-0.556,0.057,0.56,0.888,0.688,-0.114,0.099,0.0893,0.416,-0.402
CCTCGGATGACAGAAGGTCAGAGCTGTCCGCTTT,1.3,1.79,0.493,1.37,0.0484,2.01,0.0217,0.56,-0.64,0.0995,0.0182,-0.0257,-1.19,-1.32,1.51,1.5,0.235,1.85,0.773,2.59
CAGCCTAGGCCAGGGCCAGTATAGGAGGAACGTT,-0.702,-1.16,-0.761,-1.14,-1.72,-0.754,0.0393,-1.36,-0.853,-1.1,-0.58,-0.938,-1.07,-1.68,-1.39,-1.04,-0.58,-0.83,-0.971,-0.0787
TCTTGTAGATCAACAGGAGGTTAACAAAGATCGA,0.166,1.73,0.274,1.3,-0.158,1.69,0.373,1.39,2.62,1.92,1.52,1.09,0.689,0.664,0.353,1.08,0.0367,1.36,-0.353,0.717
CCTAGCAGGCCAATCTGGGTCCCTCAAGGCTTGA,-0.114,-0.609,-0.704,-0.838,-1.11,-0.178,-0.823,-0.653,-1.08,-0.919,1.13,0.925,-1.33,-1.81,-1.12,-0.641,-0.809,-0.522,-0.809,0.0212
TGAATGAGGTTATAAGATCTGGGAACGTTGCAAA,1.32,1.03,-0.215,1.06,-0.0795,2.54,1.01,1.83,0.892,1.58,1.24,1.57,0.727,-0.0307,0.305,0.714,-0.0184,1.12,0.0804,1.07
CCAGACAGGTGACAAGGTAACTCAGCCTCGATTA,0.0849,0.145,-0.212,-0.039,-0.466,0.6,0.825,0.508,-0.365,0.0365,1.41,1.61,-0.344,-0.0688,0.918,-0.151,-0.207,0.278,0.367,0.783
ACTAGCAGGCCAAGGGTCATTCAAGATTAGTCCG,3.35,3.46,1.07,3.3,-0.0105,4.72,7.69,7.28,5.9,7.5,0.965,3.72,0.143,-0.155,1.76,3.83,0.144,4.26,0.503,3.41
TCATATAGGTAAAGGTGGAAGTCGAACGATATGA,0.695,0.507,0.313,0.415,0.0945,1.93,2.54,3.54,4.18,3.93,3.45,2.86,1.27,1.48,0.634,0.357,0.267,0.637,0.638,0.387
CCTACTGGGCCATCAGCTCATTGATATCAACGTT,-0.649,-0.431,-0.409,-0.655,-0.446,-0.141,0.457,0.344,-0.273,0.098,3.97,3.36,-0.394,-0.205,-0.413,-0.673,-0.788,-0.689,-0.576,-0.0601
